Measured values published in the supplement of paper PMC9262897, “Low-cost anti-mycobacterial drug discovery using engineered E. coli” (Nature Communications, 2022).
Counter-ions that a name gives are not always drawn. ± gives the standard deviation of the averaged measurements.

Assays:
Test in all cases: growth (OD600 after 10 h); higher = more growth (less inhibition)
[1] = test system: E. coli TESEC Alr+ wild-type control; details: compound 0.1 mM; raw OD600 reference: median of DMSO wells 0.241, cell-free background 0.041
Experimental: (§1)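 TESEC Mtb Alr E. coli, or the Alr+ wild-type control, in 384-well plates with Prestwick library compounds at 0.1 mM and 1% DMSO, across arabinose induction levels of 1E3 to 1E7 nM. Growth is read as OD600 after 10 h at 37 °C in triplicate biological replicates.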

[2] = test system: E. coli TESEC Mtb Alr; details: compound 0.1 mM
Experimental: as §1

[3] = test system: E. coli TESEC Mtb Asd; details: compound 0.1 mM
Experimental: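 TESEC E. coli strains in which the native enzyme is deleted and replaced by arabinose-inducible Mtb Asd, DapB, CysH or TrpD, each grown in its selective medium. Strains were screened against the Prestwick library at 0.1 mM and 1% DMSO in 384-well format at low and high arabinose induction. Growth is read as OD600 after 10 h in triplicate.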

[4] = test system: E. coli TESEC Alr+ wild-type control; details: compound 0.1 mM; raw OD600 reference: median of DMSO wells 0.49, cell-free background 0.052
Experimental: (§2)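 TESEC Mtb Alr E. coli (ΔaraC ΔtolC ΔentC Δalr ΔdadX, arabinose-inducible Mtb Alr) or the Alr+ wild-type control strain, grown in defined M9-fructose medium without D-alanine in 96-well plates with Prestwick library compounds at 0.1 mM and 1% DMSO. Low Alr induction is 0.1 µM arabinose and high induction is 10 mM arabinose.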

[5] = test system: E. coli TESEC Mtb Alr; details: compound 0.1 mM; remark: listed apart in the source
Experimental: as §2

[6] = arabinose 1000 nM, raw OD600 reference: median of DMSO wells 0.294, cell-free background 0.041
[7] = arabinose 10000 nM, raw OD600 reference: median of DMSO wells 0.264, cell-free background 0.041
[8] = arabinose 100000 nM, raw OD600 reference: median of DMSO wells 0.201, cell-free background 0.041
[9] = arabinose 1000000 nM, raw OD600 reference: median of DMSO wells 0.193, cell-free background 0.041
[10] = arabinose 10000000 nM, raw OD600 reference: median of DMSO wells 0.146, cell-free background 0.041
[11] = arabinose induction (level): High, raw OD600 reference: median of DMSO wells 0.331, cell-free background 0.041
[12] = arabinose induction (level): Low, raw OD600 reference: median of DMSO wells 0.417, cell-free background 0.041
[13] = arabinose 100 nM, raw OD600 reference: median of DMSO wells 0.413, cell-free background 0.052
[14] = arabinose 10000000 nM, raw OD600 reference: median of DMSO wells […], cell-free background 0.052

Row | Structure (SMILES) | growth [1] | growth [2, 6] | growth [2, 7] | growth [2, 8] | growth [2, 9] | growth [2, 10] | growth [3, 11] | growth [3, 12] | growth [4] | growth [5, 13] | growth [5, 14]
1 | O=C(O)CCC(=O)Nc1ccc(S(=O)(=O)Nc2nccs2)cc1 [Succinylsulfathiazole] | 0.257 ± 0.0064 | 0.328 ± 0.017 | 0.264 ± 0.0094 | 0.21 ± 0.018 | 0.18 ± 0.0018 | 0.157 ± 0.0071 | 0.447 ± 0.027 | 0.432 ± 0.04 | 0.455 ± 0.037 | 0.4084 ± 0.0019 | 0.317 ± 0.014
2 | O=C(OCC(O)CO)c1ccccc1Nc1ccnc2cc(Cl)ccc12 (configuration not stated) [Glafenine hydrochloride] | 0.116 ± 0.0048 | 0.146 ± 0.006 | 0.164 ± 0.017 | 0.187 ± 0.026 | 0.102 ± 0.0023 | 0.144 ± 0.0045 | 0.253 ± 0.04 | 0.17 ± 0.021 | 0.374 ± 0.0054 | 0.384 ± 0.022 | 0.149 ± 0.02
3 | CO[C@@]1(NC(=O)CSCC#N)C(=O)N2C(C(=O)O)=C(CSc3nnnn3C)CS[C@@H]21 [Cefmetazole sodium salt] | 0.0393 ± 0.0013 | 0.0392 ± 0.0012 | 0.0395 ± 0.00076 | 0.0392 ± 0.0027 | 0.03973 ± 5.8e-05 | 0.03957 ± 0.00025 | 0.0524 ± 0.0042 | 0.0557 ± 0.0072 | 0.0516 ± 0.012 | 0.0461 ± 0.00055 | 0.0549 ± 0.0037
4 | CC(=O)Oc1ccc(C(c2ccc(OC(C)=O)cc2)c2ccccn2)cc1 [Bisacodyl] | 0.202 ± 0.0032 | 0.245 ± 0.018 | 0.289 ± 0.016 | 0.219 ± 0.031 | 0.201 ± 0.0038 | 0.168 ± 0.0065 | 0.354 ± 0.011 | 0.24 ± 0.028 | 0.5 ± 0.016 | 0.39 ± 0.0062 | 0.39 ± 0.0069
5 | CC1(O)CCOC(=O)C1 (configuration not stated) [Mevalonic-D, L acid lactone] | 0.244 ± 0.0056 | 0.304 ± 0.017 | 0.271 ± 0.0041 | 0.186 ± 0.019 | 0.203 ± 0.0065 | 0.141 ± 0.0074 | 0.269 ± 0.027 | 0.402 ± 0.022 | 0.506 ± 0.11 | 0.394 ± 0.03 | 0.349 ± 0.015
6 | Cc1cc(CC(=O)O)n(C)c1C(=O)c1ccc(Cl)cc1 [Zomepirac sodium salt] | 0.22 ± 0.0032 | 0.261 ± 0.022 | 0.239 ± 0.0082 | 0.16 ± 0.0043 | 0.1938 ± 0.0017 | 0.121 ± 0.0027 | 0.473 ± 0.13 | 0.295 ± 0.069 | 0.476 ± 0.083 | 0.392 ± 0.014 | 0.3428 ± 0.0013
7 | O=C(CCNNC(=O)c1ccncc1)NCc1ccccc1 [Nialamide] | 0.237 ± 0.0061 | 0.28 ± 0.01 | 0.276 ± 0.0091 | 0.193 ± 0.018 | 0.208 ± 0.0031 | 0.144 ± 0.0023 | 0.237 ± 0.041 | 0.346 ± 0.062 | 0.516 ± 0.07 | 0.431 ± 0.0058 | 0.337 ± 0.023
8 | Oc1ncnc2[nH]ncc12 [Allopurinol] | 0.234 ± 0.0068 | 0.283 ± 0.013 | 0.241 ± 0.0057 | 0.189 ± 0.019 | 0.172 ± 0.0073 | 0.141 ± 0.0016 | 0.449 ± 0.032 | 0.435 ± 0.038 | 0.53 ± 0.078 | 0.41 ± 0.013 | 0.34 ± 0.015
9 | CCc1nc(N)nc(N)c1-c1ccc(Cl)cc1 [Pyrimethamine] | 0.1323 ± 0.0013 | 0.123 ± 0.0079 | 0.0978 ± 0.0026 | 0.123 ± 0.0035 | 0.0795 ± 0.0019 | 0.139 ± 0.002 | 0.17 ± 0.024 | 0.179 ± 0.015 | 0.5321 ± 0.0036 | 0.401 ± 0.026 | 0.261 ± 0.018
10 | C[C@@H](O)[C@H]1C(=O)N2C(C(=O)O)=C(S[C@@H]3CN[C@H](C(=O)N(C)C)C3)[C@H](C)[C@H]12 [Meropenem] | 0.0404 ± 0.00057 | 0.0418 ± 0.0014 | 0.0448 ± 0.0059 | 0.0523 ± 0.0007 | 0.0817 ± 0.0057 | 0.0962 ± 0.003 | 0.138 ± 0.0038 | 0.0552 ± 0.0001 | 0.0604 ± 0.0014 | 0.04557 ± 0.00025 | 0.0882 ± 0.013
11 | CCCCCCNC(=O)n1cc(F)c(=O)[nH]c1=O [Carmofur] | 0.1489 ± 0.00094 | 0.215 ± 0.024 | 0.176 ± 0.017 | 0.108 ± 0.0064 | 0.0803 ± 0.0054 | 0.112 ± 0.0029 | 0.235 ± 0.029 | 0.359 ± 0.026 | 0.508 ± 0.04 | 0.349 ± 0.056 | 0.134 ± 0.014
12 | CCOC(=O)O[C@]1(C(=O)OCCl)CC[C@H]2[C@@H]3CCC4=CC(=O)C=C[C@]4(C)[C@H]3[C@@H](O)C[C@@]21C [Loteprednol etabonate] | 0.135 ± 0.003 | 0.167 ± 0.02 | 0.15 ± 0.0072 | 0.196 ± 0.028 | 0.114 ± 0.01 | 0.179 ± 0.0076 | 0.24 ± 0.019 | 0.26 ± 0.14 | 0.473 ± 0.12 | 0.371 ± 0.017 | 0.219 ± 0.024
13 | c1ccc2c(c1)CCCc1cc(NCCN3CCOCC3)nnc1-2 | 0.215 ± 0.0088 | 0.285 ± 0.013 | 0.278 ± 0.0085 | 0.17 ± 0.029 | 0.149 ± 0.0053 | 0.133 ± 0.0058 | 0.194 ± 0.055 | 0.477 ± 0.044 | 0.4846 ± 0.0026 | 0.4087 ± 0.0033 | 0.328 ± 0.03
14 | OC[C@H]1O[C@@H](Oc2ccc(O)cc2)[C@H](O)[C@@H](O)[C@@H]1O [Arbutin] | 0.245 ± 0.012 | 0.325 ± 0.02 | 0.272 ± 0.011 | 0.193 ± 0.021 | 0.191 ± 0.0053 | 0.144 ± 0.0033 | 0.21 ± 0.011 | 0.362 ± 0.092 | 0.499 ± 0.077 | 0.403 ± 0.017 | 0.317 ± 0.013
15 | O=C1CCc2ccc(OCCCCN3CCN(c4cccc(Cl)c4Cl)CC3)cc2N1 [Aripiprazole] | 0.171 ± 0.013 | 0.243 ± 0.021 | 0.298 ± 0.02 | 0.15 ± 0.005 | 0.1175 ± 0.001 | 0.159 ± 0.006 | 0.21 ± 0.022 | 0.391 ± 0.036 | 0.418 ± 0.077 | 0.0572 ± 0.0048 | 0.0531 ± 0.0021
16 | CN1CCc2c(c3ccccc3n2Cc2ccccc2)C1 [Mebhydroline 1,5-naphtalenedisulfonate] | 0.175 ± 0.0028 | 0.218 ± 0.0081 | 0.267 ± 0.012 | 0.199 ± 0.02 | 0.133 ± 0.0032 | 0.157 ± 0.005 | 0.179 ± 0.014 | 0.278 ± 0.055 | 0.4471 ± 0.0035 | 0.404 ± 0.0065 | 0.261 ± 0.034
17 | Nc1nc(N)nc(-c2cc(Cl)ccc2Cl)n1 [Irsogladine maleate] | 0.238 ± 0.0051 | 0.298 ± 0.013 | 0.2393 ± 0.0018 | 0.207 ± 0.011 | 0.173 ± 0.0041 | 0.143 ± 0.0066 | 0.297 ± 0.072 | 0.406 ± 0.025 | 0.589 ± 0.1 | 0.402 ± 0.0076 | 0.357 ± 0.0079
